Five molecules from PubChem BioAssay can be followed below.

Experiment [1] is described as follows: anti-His antibody binders, primary screen, artefact control for SMM control protein annotation, biochemical, small-molecule microarray, 635 nm fluorescence (AID 1128).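 Further: score merges feature fluorescence with signal-to-noise for each printed compound spot.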 The following applies: anti-His Alexa647 antibody binding, higher = more signal.
The test system of experiment [2] is Human papillomavirus type 1a E7 protein (residues 1-88). Put plainly: HPV1a E7 small-molecule binders, primary screen, biochemical, small-molecule microarray, residues 1-88, 635 nm (AID 1129). As to conditions: small-molecule microarray binding, fluorescence 635 nm; higher = more signal.
The target in experiment [3] is Focal adhesion kinase 1 (Homo sapiens) (UniProt Q05397). The experiment can be described thus: small-molecule microarray binders of FAK, primary screen, biochemical, 635/667 nm fluorescence, BSA, DTT (AID 1130).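 Further: composite of spot emission at 667 nm and signal to noise over triplicate slides.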 As to conditions: PTK2 binding, 635 nm fluorescence, higher = more signal.
Experiment [4] concerns Fibrinogen (Alexa647-labelled). The experiment can be described thus: fibrinogen binders on compound microarrays, profiling panel, artefact control for SMM control-protein annotation, biochemical, small-molecule microarray, 635/667 nm fluorescence (AID 1131).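 Further: z-score merges 667 nm fluorescence with per-spot signal-to-noise over triplicate slides.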 The following applies: fibrinogen-A647 binding fluorescence, higher = more signal.
Experiment [5] addresses Follistatin (Homo sapiens) (UniProt P19883). The experiment can be described thus: follistatin binders on small-molecule microarrays, primary screen, biochemical, small-molecule microarray, 635/667 nm fluorescence (AID 1132). The following applies: FST binding, 635 nm fluorescence, higher = more signal.
For experiment [6], the target named is Fibroblast growth factor 2 (Homo sapiens) (UniProt P09038). The experiment can be described thus: FGF2 binders on small-molecule microarrays, primary screen, biochemical, small-molecule microarray, 635/667 nm fluorescence (AID 1133). The following applies: small-molecule microarray binding, FGF2, fluorescence 635/667; higher = more signal.
Experiment [7] is described as follows: mitochondrial membrane potential change in A549 cells, profiling panel, cell-based, JC-1 fluorescence, basal, 24 h, 100 nL (AID 1138).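 Further: A549 lung adenocarcinoma cells under basal conditions with no added stimulus; test concentration not given here.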 The following applies: higher = more signal.
Experiment [8] concerns Lefty1. The experiment can be described thus: Lefty1 binders on small-molecule microarrays, primary screen, biochemical, small-molecule microarray, 635/667 nm fluorescence (AID 1139). As to conditions: small-molecule microarray binding, fluorescence 635/667; higher = more signal.
Experiment [9] has as its system wheat germ agglutinin (Triticum aestivum), Alexa647-labelled. Put plainly: wheat germ agglutinin binders on compound microarrays, profiling panel, artefact control for SMM control-protein annotation, biochemical, small-molecule microarray, 635/667 nm fluorescence (AID 1140).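 Further: score merges 667 nm feature emission with signal to noise over triplicate slides.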 The following applies: WGA-A647 binding, 635 nm fluorescence, higher = more signal.
The target in experiment [10] is Luciferin 4-monooxygenase (Photinus pyralis) (UniProt P08659). Put plainly: firefly luciferase enzyme inhibitors, primary screen, biochemical, luminescence, purified enzyme, 2006 set (AID 1141).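 Further: cell-free assay with purified firefly luciferase at 100 ng per well in PBS; test concentration not given here.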 The following applies: SteadyGlo luminescence, 30 min, higher = more signal, called active from +8 up or from −8 down.
Experiment [11] concerns Wnt5a (protein binding on small-molecule microarray). Put plainly: Wnt5a binders on small-molecule microarray, primary screen, biophysical, 635/667 nm fluorescence (AID 1142).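 Further: fluorescence read at 667 nm with signal to noise per printed feature.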 The following applies: 635 nm fluorescence, higher = more signal.
Experiment [12] can be described thus: cell viability in Huh7 cells, primary screen, cytotoxicity control for HCV replication inhibitor project, CellTiter-Glo luminescence, basal, 48 h (AID 1143).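 Further: Huh7 hepatoma cells carrying a hepatitis C replication reporter with no stimulus; test concentration not given here.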 The following applies: Huh7 HCV replicon, higher = more signal, called active from +8 up or from −8 down. (In ATP-based viability assays light output follows the ATP content of the culture.)
Experiment [13] is described as follows: P. aeruginosa biofilm formation inhibitors, primary screen, PAO1 strain, BacTiter-Glo luminescence, LB-PBS (AID 1144). As to conditions: 12 h, higher = more signal.
Experiment [14] in a line: CREB reporter modulators without forskolin, primary screen, cell-based, PC12, CRE-LacZ reporter, unstimulated (AID 1145). As to conditions: no forskolin, luminescence, 4.5 h, higher = more signal, called active from +8 up or from −8 down.
Experiment [15] in a line: CREB reporter modulators under forskolin, primary screen, cell-based, PC12, CRE-LacZ reporter, forskolin-stimulated (AID 1146).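 Further: PC12 cells with 6xCRE LacZ reporter stimulated by forskolin 10 µM; beta-galactosidase reporter signal reflecting CREB driven transcription.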 The following applies: luminescence, 4.5 h, higher = more signal, called active from +8 up or from −8 down.
Experiment [16] addresses Streptavidin (Streptomyces avidinii) (UniProt P22629). The experiment can be described thus: streptavidin binders on small-molecule microarray, primary screen, artefact control for SMM compound annotation, biophysical, 635/667 nm fluorescence (AID 1147).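 Further: signal reflects streptavidin binding to arrayed compounds as a control protein.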 As to conditions: streptavidin binding, higher = more signal.
Experiment [17] can be described thus: small-molecule binders of probe aInhba, primary screen, biochemical, small-molecule microarray, 635/667 nm fluorescence (AID 1148).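 Further: score merges 667nm spot fluorescence with signal-to-noise for antibody binding to printed compounds.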 The following applies: higher = more signal.
Experiment [18] concerns the target Torsin-1A (Homo sapiens) (UniProt O14656). Put plainly: torsin A binders from cell lysate, primary screen, small-molecule microarray, wild-type, 635/667 nm (AID 1149). As to conditions: COS7 hTOR1A-WT lysate, 635 nm fluorescence, higher = more signal.
Experiment [19] has the same target. The experiment can be described thus: small-molecule binders of mutant TOR1A in lysate, primary screen, cell lysate, small-molecule microarray, COS7 lysate, 635/667 nm fluorescence (AID 1150).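 Further: score pools 667 nm emission and signal to noise measuring lysate protein binding.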 The following applies: COS7 hTOR1A mutant lysate, 635 nm fluorescence, higher = more signal.
The test system of experiment [20] is Sonic hedgehog protein (Shh). The experiment can be described thus: small-molecule binders of Shh protein, primary screen, biochemical, small-molecule microarray, 635/667 nm fluorescence (AID 1151).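 Further: Shh protein binding to compounds spotted on small-molecule microarray slides; score combines spot fluorescence intensity with signal-to-noise across triplicate slides.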 As to conditions: small-molecule microarray binding, 635 nm fluorescence; higher = more signal.

Activity calls are given as the source filed them. Unless noted, how the calls were made is not given here.

Sequence of Fibroblast growth factor 2 (Homo sapiens) (P09038 whole entry, looked up): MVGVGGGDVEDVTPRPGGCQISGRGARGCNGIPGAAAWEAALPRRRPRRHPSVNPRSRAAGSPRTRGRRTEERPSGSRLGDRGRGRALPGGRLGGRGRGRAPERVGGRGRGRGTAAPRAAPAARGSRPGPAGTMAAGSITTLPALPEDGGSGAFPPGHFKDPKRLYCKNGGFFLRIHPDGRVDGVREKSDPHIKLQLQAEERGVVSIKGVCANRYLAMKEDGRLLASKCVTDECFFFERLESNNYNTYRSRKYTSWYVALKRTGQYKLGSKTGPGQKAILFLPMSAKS
Sequence of Follistatin (Homo sapiens) (P19883 whole entry, looked up): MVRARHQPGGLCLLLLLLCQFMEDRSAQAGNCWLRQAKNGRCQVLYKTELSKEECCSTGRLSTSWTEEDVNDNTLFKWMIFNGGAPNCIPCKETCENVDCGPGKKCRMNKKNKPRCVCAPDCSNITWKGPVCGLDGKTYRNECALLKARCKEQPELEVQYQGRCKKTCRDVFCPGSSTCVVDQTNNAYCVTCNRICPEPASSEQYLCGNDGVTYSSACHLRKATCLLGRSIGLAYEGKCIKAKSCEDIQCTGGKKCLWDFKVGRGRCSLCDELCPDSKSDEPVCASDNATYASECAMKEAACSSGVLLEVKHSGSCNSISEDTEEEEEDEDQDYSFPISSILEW
Sequence of Torsin-1A (Homo sapiens) (O14656 whole entry, looked up): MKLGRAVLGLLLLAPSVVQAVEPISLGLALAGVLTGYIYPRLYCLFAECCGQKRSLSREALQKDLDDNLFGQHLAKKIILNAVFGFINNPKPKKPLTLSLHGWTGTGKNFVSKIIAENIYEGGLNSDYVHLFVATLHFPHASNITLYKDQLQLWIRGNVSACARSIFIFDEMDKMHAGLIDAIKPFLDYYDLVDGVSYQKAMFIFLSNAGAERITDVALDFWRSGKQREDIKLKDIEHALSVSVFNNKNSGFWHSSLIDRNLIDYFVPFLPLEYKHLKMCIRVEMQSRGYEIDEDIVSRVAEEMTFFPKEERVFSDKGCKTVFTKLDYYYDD
Sequence of Focal adhesion kinase 1 (Homo sapiens) (Q05397 whole entry, looked up): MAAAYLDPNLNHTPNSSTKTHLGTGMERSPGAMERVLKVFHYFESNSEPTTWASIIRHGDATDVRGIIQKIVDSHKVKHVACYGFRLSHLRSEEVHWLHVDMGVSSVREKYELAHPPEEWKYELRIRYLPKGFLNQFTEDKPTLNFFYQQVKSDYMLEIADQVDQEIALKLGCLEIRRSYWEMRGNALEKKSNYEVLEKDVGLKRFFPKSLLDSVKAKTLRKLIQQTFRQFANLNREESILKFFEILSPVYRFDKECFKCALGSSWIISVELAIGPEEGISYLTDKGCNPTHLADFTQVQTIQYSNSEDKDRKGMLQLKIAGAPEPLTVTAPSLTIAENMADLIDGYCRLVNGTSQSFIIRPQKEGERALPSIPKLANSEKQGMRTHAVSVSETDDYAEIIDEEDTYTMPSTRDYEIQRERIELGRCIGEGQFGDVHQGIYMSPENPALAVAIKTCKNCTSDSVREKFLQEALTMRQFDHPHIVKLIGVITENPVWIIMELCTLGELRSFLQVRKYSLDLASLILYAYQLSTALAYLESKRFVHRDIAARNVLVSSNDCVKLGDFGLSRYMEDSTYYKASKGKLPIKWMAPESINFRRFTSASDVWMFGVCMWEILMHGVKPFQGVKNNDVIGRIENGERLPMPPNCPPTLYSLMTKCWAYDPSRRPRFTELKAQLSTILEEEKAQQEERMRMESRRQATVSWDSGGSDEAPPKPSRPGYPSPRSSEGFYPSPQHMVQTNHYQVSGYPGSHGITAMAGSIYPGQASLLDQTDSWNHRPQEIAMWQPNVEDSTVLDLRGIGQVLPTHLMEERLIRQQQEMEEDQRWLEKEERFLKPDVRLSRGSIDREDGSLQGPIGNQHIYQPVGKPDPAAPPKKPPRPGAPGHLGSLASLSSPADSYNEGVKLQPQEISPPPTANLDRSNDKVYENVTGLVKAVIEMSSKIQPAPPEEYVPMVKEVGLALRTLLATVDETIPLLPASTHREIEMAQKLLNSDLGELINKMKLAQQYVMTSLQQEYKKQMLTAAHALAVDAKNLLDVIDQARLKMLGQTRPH
Sequence of Streptavidin (Streptomyces avidinii) (P22629 whole entry, looked up): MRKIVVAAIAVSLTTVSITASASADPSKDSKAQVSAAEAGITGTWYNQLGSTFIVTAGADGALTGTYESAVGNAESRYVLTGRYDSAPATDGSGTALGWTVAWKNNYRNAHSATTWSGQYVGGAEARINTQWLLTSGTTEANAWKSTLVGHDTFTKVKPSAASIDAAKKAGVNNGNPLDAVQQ
Sequence of Luciferin 4-monooxygenase (Photinus pyralis) (P08659 whole entry, looked up): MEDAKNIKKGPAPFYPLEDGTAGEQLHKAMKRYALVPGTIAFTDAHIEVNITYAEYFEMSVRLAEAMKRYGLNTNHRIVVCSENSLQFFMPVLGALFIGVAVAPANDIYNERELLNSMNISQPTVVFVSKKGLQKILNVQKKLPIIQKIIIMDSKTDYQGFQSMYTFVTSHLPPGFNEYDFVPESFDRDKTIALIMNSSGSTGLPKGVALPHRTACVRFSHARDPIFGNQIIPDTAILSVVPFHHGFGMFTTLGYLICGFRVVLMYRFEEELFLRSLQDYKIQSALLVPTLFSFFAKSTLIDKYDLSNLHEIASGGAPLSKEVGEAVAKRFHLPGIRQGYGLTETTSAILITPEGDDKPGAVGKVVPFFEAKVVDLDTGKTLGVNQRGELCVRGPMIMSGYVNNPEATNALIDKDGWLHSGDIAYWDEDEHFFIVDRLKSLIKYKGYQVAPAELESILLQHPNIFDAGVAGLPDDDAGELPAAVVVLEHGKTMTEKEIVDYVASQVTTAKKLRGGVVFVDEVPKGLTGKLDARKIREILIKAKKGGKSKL

As for `O=C1O[C@H](c2ccccc2)[C@H](c2ccccc2)N2[C@H]1[C@@H](C(=O)NC[C@H](O)c1ccccc1)[C@]1(C(=O)Nc3ccc(C#CC4=CCCCC4)cc31)[C@H]2c1ccccc1OCCO`, the composite z-score in experiment [1] amounted to 1.24; in experiment [2] it was 1.19; in experiment [3] it was 0.661; in experiment [4] it was 0.86; in [5] it was 1.1; in [6] it was 0.198. Also, the composite z-score is 0.632 in [8]; 1.05 in experiment [9]; 0.401 in [11]; 0.787 in [16]; 0.0659 in [17]; 0.0585 in [18]. For the same molecule, the composite z-score in [19] is 0.223; in experiment [20] it was 0.134. The z-score in experiment [7] was -1.76; in experiment [10] it was -0.758 (inactive); in experiment [12], -6.13 (inactive); in experiment [13], -0.297 (inactive); in [14], -0.0784 (inactive); in experiment [15] it was -0.0119 (inactive).
With `O=C1NC(=O)C2C1C=CC(C(O)c1ccc(I)cc1)N2Nc1ccccn1` (stereo not given), the composite z-score is 2.1 in experiment [1]; 0.134 in experiment [2]; 0.675 in experiment [3]; 0.791 in [4]; 0.367 in experiment [5]; -0.109 in [6]. The composite z-score in [8] was -0.19; in experiment [9], 1.23; in experiment [11], -0.0488; in [16], 0.242; in experiment [17], -0.0216; in experiment [18], 0.282. Further, the composite z-score in [19] is 0.239; in experiment [20] it was -0.0484. The z-score in experiment [7] was -0.279; in [10], -0.759 (inactive); in experiment [12] it was 0.886 (inactive); in experiment [13], -0.833 (inactive); in [14], 0.636 (inactive); in experiment [15], 0.0542 (inactive).
Regarding `O=C1OCCC=C[C@H]2OC34C=CCN(Cn5nnc6ccccc65)C(=O)[C@H]3N(CCO)C(=O)[C@@H]4C12` (stereo not given in full), the composite z-score in experiment [1] is -0.459; in experiment [2], -0.566; in [3] it was -0.225; in experiment [4], -0.934; in experiment [5] it was -0.851; in [6], -1.3. Moreover, the composite z-score in experiment [8] was -1.31; in [9] it was 0.522; in [11], -0.83; in experiment [16], -1.48; in [17] it was -0.251; in [18] it was -1.01. Further, the results for the composite z-score in experiment [19] and in experiment [20] were -1.32 and -0.61, respectively. Also, the z-score in experiment [7] is -0.758; in experiment [10], 0.612 (inactive); in experiment [12], -0.208 (inactive); in experiment [13] it was -1.39 (inactive); in experiment [14], -1.3 (inactive); in experiment [15] it was -0.688 (inactive).
For the molecule `CC(C)[Si](C#C[Si](C(C)C)(C(C)C)C(C)C)(O[C@H](C)c1cn(Cc2ccccc2)nn1)C(C)C`, the composite z-score in [1] was determined as 0.386; in [2] it was 1.01; in [3], 0.677; in experiment [4], 0.872; in [5] it was 0.509; in experiment [6], 0.427. In addition, the composite z-score in experiment [8] was 0.56; in [9] it was 0.502; in [11], 0.0406; in experiment [16] it was 1.32; in experiment [17], -0.0405; in experiment [18], 0.709. The results for the composite z-score in [19] and in experiment [20] were 0.5 and 0.372, respectively. In addition, the z-score in experiment [7] is 0.0378; in experiment [10], -0.398 (inactive); in [12], -0.182 (inactive); in experiment [13] it was -0.324 (inactive); in [14] it was -0.0848 (inactive); in [15], -0.624 (inactive).
For the molecule `C#CCN(C/C=C/c1ccccc1)[C@H](CO)c1ccccc1`, the composite z-score was -0.429 in experiment [1]; 0.168 in experiment [2]; -0.0352 in experiment [3]; -0.213 in [4]; 0.495 in experiment [5]; 0.444 in experiment [6]. The composite z-score is 0.968 in experiment [8]; 0.241 in experiment [9]; 0.325 in experiment [11]; 0.41 in experiment [16]; -0.103 in [17]; 0.25 in experiment [18]. For the same molecule, the composite z-score turned out to be 0.294 in experiment [19] and 0.743 in experiment [20]. In addition, the z-score was -1.38 in [7]; 0.616 (inactive) in experiment [10]; -3.79 (inactive) in experiment [12]; -0.192 (inactive) in experiment [13]; 1.65 (inactive) in [14]; -0.121 (inactive) in experiment [15].
